From PubChem BioAssay
Where “and” joins values, the source holds several entries; their conditions need not be identical. Identical values can stand only once. Calls of active or inactive are those of the source.

Assays:
[1] = anti-His antibody binders, primary screen, artefact control for SMM control protein annotation, biochemical, small-molecule microarray, 635 nm fluorescence (AID 1128); details: anti-His Alexa647 antibody binding, higher = more signal;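 note: score merges feature fluorescence with signal-to-noise for each printed compound spot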
[2] = tested on: Human papillomavirus type 1a E7 protein (residues 1-88); assay: HPV1a E7 small-molecule binders, primary screen, biochemical, small-molecule microarray, residues 1-88, 635 nm (AID 1129); details: small-molecule microarray binding, fluorescence 635 nm; higher = more signal
[3] = target: Focal adhesion kinase 1 (Homo sapiens) (UniProt Q05397); assay: small-molecule microarray binders of FAK, primary screen, biochemical, 635/667 nm fluorescence, BSA, DTT (AID 1130); details: PTK2 binding, 635 nm fluorescence, higher = more signal;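 note: composite of spot emission at 667 nm and signal to noise over triplicate slides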
[4] = tested on: Fibrinogen (Alexa647-labelled); assay: fibrinogen binders on compound microarrays, profiling panel, artefact control for SMM control-protein annotation, biochemical, small-molecule microarray, 635/667 nm fluorescence (AID 1131); details: fibrinogen-A647 binding fluorescence, higher = more signal;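 note: z-score merges 667 nm fluorescence with per-spot signal-to-noise over triplicate slides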
[5] = target: Follistatin (Homo sapiens) (UniProt P19883); assay: follistatin binders on small-molecule microarrays, primary screen, biochemical, small-molecule microarray, 635/667 nm fluorescence (AID 1132); details: FST binding, 635 nm fluorescence, higher = more signal
[6] = target: Fibroblast growth factor 2 (Homo sapiens) (UniProt P09038); assay: FGF2 binders on small-molecule microarrays, primary screen, biochemical, small-molecule microarray, 635/667 nm fluorescence (AID 1133); details: small-molecule microarray binding, FGF2, fluorescence 635/667; higher = more signal
[7] = mitochondrial membrane potential change in A549 cells, profiling panel, cell-based, JC-1 fluorescence, basal, 24 h, 100 nL (AID 1138); details: higher = more signal;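 note: A549 lung adenocarcinoma cells under basal conditions with no added stimulus; test concentration not given here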
Lefty1 = Lefty1 binders on small-molecule microarrays, primary screen, biochemical, small-molecule microarray, 635/667 nm fluorescence (AID 1139); details: small-molecule microarray binding, fluorescence 635/667; higher = more signal
[8] = tested on: wheat germ agglutinin (Triticum aestivum), Alexa647-labelled; assay: wheat germ agglutinin binders on compound microarrays, profiling panel, artefact control for SMM control-protein annotation, biochemical, small-molecule microarray, 635/667 nm fluorescence (AID 1140); details: WGA-A647 binding, 635 nm fluorescence, higher = more signal;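 note: score merges 667 nm feature emission with signal to noise over triplicate slides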
[9] = target: Luciferin 4-monooxygenase (Photinus pyralis) (UniProt P08659); assay: firefly luciferase enzyme inhibitors, primary screen, biochemical, luminescence, purified enzyme, 2006 set (AID 1141); details: SteadyGlo luminescence, 30 min, higher = more signal, called active from +8 up or from −8 down;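 note: cell-free assay with purified firefly luciferase at 100 ng per well in PBS; test concentration not given here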
Sequence of Luciferin 4-monooxygenase (Photinus pyralis) (P08659 whole entry, looked up): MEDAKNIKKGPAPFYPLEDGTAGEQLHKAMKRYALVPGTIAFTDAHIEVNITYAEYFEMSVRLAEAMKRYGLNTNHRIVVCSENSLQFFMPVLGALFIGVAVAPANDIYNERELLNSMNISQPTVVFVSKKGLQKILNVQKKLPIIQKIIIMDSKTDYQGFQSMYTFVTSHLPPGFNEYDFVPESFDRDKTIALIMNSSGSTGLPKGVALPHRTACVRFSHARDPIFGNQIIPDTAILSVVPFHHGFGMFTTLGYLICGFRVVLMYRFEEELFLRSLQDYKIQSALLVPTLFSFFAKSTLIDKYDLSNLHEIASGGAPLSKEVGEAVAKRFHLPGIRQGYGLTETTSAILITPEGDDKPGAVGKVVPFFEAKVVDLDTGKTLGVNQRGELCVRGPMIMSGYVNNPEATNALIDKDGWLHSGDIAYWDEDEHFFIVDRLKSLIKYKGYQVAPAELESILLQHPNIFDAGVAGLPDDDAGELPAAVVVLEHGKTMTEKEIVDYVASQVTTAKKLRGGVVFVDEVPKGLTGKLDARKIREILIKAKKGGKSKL

Sequence of Focal adhesion kinase 1 (Homo sapiens) (Q05397 whole entry, looked up): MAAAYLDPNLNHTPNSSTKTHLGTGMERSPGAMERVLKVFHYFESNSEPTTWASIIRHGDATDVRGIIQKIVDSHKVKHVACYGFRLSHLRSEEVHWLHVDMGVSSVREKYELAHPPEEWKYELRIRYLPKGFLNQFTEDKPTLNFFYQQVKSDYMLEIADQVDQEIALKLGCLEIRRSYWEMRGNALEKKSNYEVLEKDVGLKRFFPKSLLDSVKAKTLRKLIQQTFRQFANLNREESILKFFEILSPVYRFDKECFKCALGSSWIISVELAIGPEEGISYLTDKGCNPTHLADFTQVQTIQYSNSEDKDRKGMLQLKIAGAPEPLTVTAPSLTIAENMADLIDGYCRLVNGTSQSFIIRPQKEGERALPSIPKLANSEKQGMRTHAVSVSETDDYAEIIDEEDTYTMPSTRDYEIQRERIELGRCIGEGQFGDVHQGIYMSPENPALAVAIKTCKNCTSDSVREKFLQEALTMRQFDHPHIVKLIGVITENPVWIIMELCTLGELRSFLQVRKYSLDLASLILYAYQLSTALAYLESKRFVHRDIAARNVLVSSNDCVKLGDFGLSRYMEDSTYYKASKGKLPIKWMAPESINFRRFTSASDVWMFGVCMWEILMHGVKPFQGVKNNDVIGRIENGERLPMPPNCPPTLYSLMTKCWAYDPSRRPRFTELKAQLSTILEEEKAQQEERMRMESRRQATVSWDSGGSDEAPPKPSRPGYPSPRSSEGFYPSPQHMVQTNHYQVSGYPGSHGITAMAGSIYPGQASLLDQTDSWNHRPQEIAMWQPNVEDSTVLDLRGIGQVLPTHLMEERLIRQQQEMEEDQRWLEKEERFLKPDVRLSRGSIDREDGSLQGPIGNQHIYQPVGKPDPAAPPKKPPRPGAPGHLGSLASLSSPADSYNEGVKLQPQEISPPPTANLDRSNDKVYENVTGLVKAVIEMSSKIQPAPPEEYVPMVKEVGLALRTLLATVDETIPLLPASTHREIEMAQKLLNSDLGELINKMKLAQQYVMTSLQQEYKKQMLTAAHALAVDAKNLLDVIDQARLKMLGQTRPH
Sequence of Follistatin (Homo sapiens) (P19883 whole entry, looked up): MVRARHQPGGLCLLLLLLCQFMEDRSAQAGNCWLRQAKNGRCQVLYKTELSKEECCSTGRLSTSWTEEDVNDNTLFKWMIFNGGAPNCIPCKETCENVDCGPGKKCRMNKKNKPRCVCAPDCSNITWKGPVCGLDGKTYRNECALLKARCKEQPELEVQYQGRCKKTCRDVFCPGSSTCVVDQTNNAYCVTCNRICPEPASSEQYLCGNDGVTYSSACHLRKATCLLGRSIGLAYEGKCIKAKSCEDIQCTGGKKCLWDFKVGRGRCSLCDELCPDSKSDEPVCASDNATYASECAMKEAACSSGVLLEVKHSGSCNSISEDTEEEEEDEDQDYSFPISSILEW
Sequence of Fibroblast growth factor 2 (Homo sapiens) (P09038 whole entry, looked up): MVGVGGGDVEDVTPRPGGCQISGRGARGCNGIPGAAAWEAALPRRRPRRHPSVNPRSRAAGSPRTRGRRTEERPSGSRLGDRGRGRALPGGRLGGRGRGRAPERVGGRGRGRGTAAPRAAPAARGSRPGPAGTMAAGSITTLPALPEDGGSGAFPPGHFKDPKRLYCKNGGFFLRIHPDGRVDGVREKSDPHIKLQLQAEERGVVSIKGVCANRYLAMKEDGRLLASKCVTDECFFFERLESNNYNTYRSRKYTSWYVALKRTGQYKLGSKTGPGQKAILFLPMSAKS

Structure (SMILES)	composite z-score [1]	composite z-score [2]	composite z-score [3]	composite z-score [4]	composite z-score [5]	composite z-score [6]	z-score [7]	composite z-score (Lefty1)	composite z-score [8]	z-score [9]
Cc1ccc(S(=O)(=O)N[C@@H]2COC(=O)CC=C[C@@H](C)[C@@H]3C=C[C@H](O)[C@@H](COC(=O)CC=C[C@H]2C)O3)cc1	-0.226 and -0.118	-0.617 and -0.0999	-0.466 and -0.318	-0.656 and 0.267	1.34 and 0.443	1.01 and 0.578	1.78 and -1.7	1.26 and 0.632	-0.113 and -0.0881	-0.92 (inactive) and 1.02 (inactive)
C=C(C)C(=O)OC[C@@H]1CN2[C@@H](CC[C@@H](C)[C@@H]2c2ccc(Br)cc2)C(=O)O1	-0.0452	0.818	0.213	0.762	0.55	0.854	1.77	0.966	0.146	-0.721 (inactive)
C=CCN(C(=O)C1N(CCCCCCO)C(=O)C2C(C(=O)O)C3C=CC21O3)C(C)(C)C (stereo not given)	-1 and 0.0369	-1.24 and -0.385	-0.837 and -0.881	-4.96 and -2.32	-1.88 and -2.11	-1.42 and -1.7	0.219 and 0.389	-2.49 and -1.84	-0.75 and -0.561	-1.04 (inactive) and -0.426 (inactive)
C=CCN(CCCCC)C(=O)C1N(CCCCCCO)C(=O)C2C(C(=O)O)C3C=CC21O3 (stereo not given)	-2.31 and 0.41	-0.813 and -0.519	-0.687 and -0.922	-1.63 and -1.36	-2.64 and -1.13	-2.25 and -2.14	-0.194 and 0.588	-1.55 and -1.07	-1.8 and -0.883	0.0975 (inactive) and -0.324 (inactive)
C[N+](C)(C)CCCCNC(=O)[C@H]1C[C@H]2C(=O)N[C@@H](CCCC[N+](C)(C)C)C(=O)N2[C@H]1c1ccc(O)cc1	2.99 and 3.33	0.395 and -1.59	0.267 and -0.478	0.56 and -1.1	1.57 and 1.45	2.01 and 1.99	-0.0637 and -0.967	1.62 and 1.64	-0.608 and -1.01	0.325 (inactive) and 0.332 (inactive)
C=CCN(Cc1ccccc1)C(=O)C(c1cccs1)N(C(=O)/C=C\C(=O)O)c1c(Cl)cccc1CO (stereo not given)	-0.815 and -1.36	-0.562 and -1.54	-0.675 and -0.0599	-2.79 and -3.53	-1.74 and -2.71	-2.4 and -1.88	-0.321 and -0.229	-1.51 and -1.93	-0.482 and -1.57	1.02 (inactive) and 0.077 (inactive)
C=CCN(C(=O)C(c1cccs1)N(C(=O)/C=C\C(=O)O)c1c(Cl)cccc1CO)C(C)(C)C (stereo not given)	0.28 and -0.668	-1.4 and -1.02	-0.513 and -0.619	-2.69 and -1.15	-1.48 and -1.81	-2.01 and -2.33	0.674 and 0.368	-1.96 and -2.54	-0.543 and -1	-0.242 (inactive) and -0.42 (inactive)
O=C1NC(=O)C2C1C=CC(C(O)c1ccc([N+](=O)[O-])cc1)N2Nc1ccc(Cl)cc1Cl (stereo not given)	0.396 and 0.455	1.14 and 1.18	0.649 and 0.342	0.969 and 0.703	0.816 and 0.774	0.202 and -0.279	0.824 and -0.201	-0.427 and -0.899	0.751 and 1.39	-1.81 (inactive) and -2.34 (inactive)
CO[C@H]1COC(=O)CC=C[C@@H](C)COC(=O)[C@H](CCSC)NC(=O)CC=C[C@@H]1C	0.512 and -0.138	-0.375 and -0.74	0.285 and -0.776	-1.19 and -1.63	1.5 and 1.58	1.97 and 1.78	-1.26 and 0.523	1.79 and 1.82	-0.353 and -1.42	-0.142 (inactive) and -0.463 (inactive)
C=CCN(C(=O)C1N(c2ccc(CCO)cc2)C(=O)C2C(C(=O)O)C3C=CC21O3)c1ccc(OC)cc1 (stereo not given)	0.0218 and -0.668	-0.304 and -0.769	0.0134 and -1.17	-0.369 and -1.3	-0.697 and -0.794	-1.24 and -1.75	-0.742 and -0.718	-0.708 and -0.967	0.0183 and -0.967	-0.622 (inactive) and 2.07 (inactive)
CCOC(=O)c1ccc(NC(=O)O[C@H]2[C@H](OC(=O)Nc3ccccc3)[C@H](OC(=O)Nc3ccccc3)[C@@H](OC)O[C@@H]2CO)cc1	1.27 and 1.9	1.21 and 1.23	0.495 and 1.09	0.982 and 0.709	1.27 and 1.31	1.19 and 0.806	-0.469 and -0.781	0.551 and 1.15	0.96 and 1.22	0.197 (inactive) and -0.2 (inactive)
C[C@@H]1CC[C@H]2C(=O)NC[C@@H](O)CN2[C@H]1c1ccc(Br)cc1	-0.035 and -0.372	-0.165 and -0.298	0.0377 and -0.438	-0.0102 and 0.0552	-0.175 and -0.142	0.0825 and 0.314	-0.386 and 1.68	0.396 and 0.0488	-0.2 and -0.0411	0.29 (inactive) and -0.467 (inactive)
CC[C@@H]1C(Sc2ccccc2)C(C(=O)O)[C@H](c2ccc(C)cc2)N1S(=O)(=O)c1ccc(C)cc1 (stereo not given in full)	1.81 and 0.489	1.25 and 1.17	0.994 and 0.704	1.03	0.427 and 0.634	-0.375 and -0.193	-0.102 and 0.13	-0.642 and 0.533	0.707 and 0.804	0.534 (inactive) and -0.0047 (inactive)
CO[C@@H]1COC(=O)[C@H](Cc2ccccc2)NC(=O)CC=C[C@@H](C)[C@H](OC)COC(=O)[C@@H](C)NC(=O)CC=C[C@H]1C	0.106 and 0.0473	-0.184 and -0.37	-0.129 and 0.183	-0.116 and -0.231	1.32 and 1.18	1.58 and 1.35	1.24 and 0.944	1.54 and 1.35	-0.714 and -0.807	-0.554 (inactive) and -1.49 (inactive)
CCCCN1CC=CC23O[C@@H]4C=CCCOC(=O)C4[C@H]2C(=O)N(C(C)CO)[C@@H]3C1=O (stereo not given in full)	2.27 and -0.329	-0.461 and -0.54	-0.293 and -0.0655	-1.04 and -0.749	-0.546 and 0.101	-0.579 and -0.63	-0.224 and -0.725	-0.222 and 0.172	-0.558 and -0.281	-0.0385 (inactive) and -0.213 (inactive)
C=C[C@@H](C)[C@H](O)c1ccc(O)c2ccccc12	-0.181 and 1.87	-0.7 and -1.54	0.825 and -0.491	0.837 and -0.449	1.31 and 0.663	1.14 and 0.0819	-0.832 and -0.689	0.948 and -0.871	0.0825 and -0.52	0.546 (inactive) and 0.338 (inactive)
